# Assay results: PubChem BioAssay (EPA / NIEHS)
# Inconclusive results are not listed. Active and inactive are the calls of the source. Rule for the calls, unless noted: active = hit-call score of the fitted dose curve at least 0.9, where 1 is the maximum; inactive = score below 0.9.
# What was measured:
# [1] = ATG_NFI_CIS: Attagene CIS-FACTORIAL HepG2 Assay for human Nuclear Factor I (NFI) (AID 2282989); conditions: HepG2 cis-regulatory reporter, NFI response element transcription; actives raise or lower the signal
# Procedure, shortened: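 Read-out: reporter mRNA via RT-PCR plus capillary electrophoresis with fluorescence detection. Transiently transfected HepG2 (endogenous TF activity on cis promoters), 24 h compound exposure; gain or loss of signal fitted against DMSO.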
# [2] = target: Myc proto-oncogene protein (Homo sapiens) (UniProt P01106); experiment: ATG_Myc_CIS: Attagene CIS-FACTORIAL HepG2 Assay for human Myelocytomatosis (Myc) Proto-Oncogene Transcription Factor (AID 2282990); conditions: HepG2, Attagene cis-reporter transcription factor activity; actives raise or lower the signal
# Procedure, shortened: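 DMSO-normalised, bidirectionally fitted reporter mRNA signal. HepG2 cells transfected with cis reporter constructs, treated 24 h; transcripts detected by RT-PCR, 6-FAM primer extension and CE.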
# [3] = ATG_Oct_MLP_CIS: Attagene CIS-FACTORIAL HepG2 Assay for human Octamer-Binding Transcription Factor (Oct) (AID 2282993); conditions: HepG2 Attagene cis-factorial Oct reporter, mRNA; actives raise or lower the signal
# Procedure, shortened: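 Read-out: reporter mRNA via RT-PCR plus capillary electrophoresis of 6-FAM-labelled fragments. Transiently transfected HepG2, 24 h exposure, endogenous TF activity on cis elements. Gain or loss of signal fitted relative to DMSO.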
# [4] = target: Cellular tumor antigen p53 (Homo sapiens) (UniProt P04637); experiment: ATG_p53_CIS: Attagene CIS-FACTORIAL HepG2 Assay for human p53 Transcription Factor (AID 2282994); conditions: HepG2 p53 cis-element reporter, Attagene mRNA; actives raise or lower the signal
# Procedure, shortened: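 Steps: transfect HepG2 with multiplexed cis reporter constructs; dose chemicals 24 h; extract RNA, reverse-transcribe, PCR-amplify reporter sequences; FAM-label, HpaI-digest, resolve fragments by CE. Activity fitted both directions relative to DMSO.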
# [5] = target: human Peroxisome Proliferator-activated Receptor alpha (PPARa), PPARA (gene 5465) (UniProt Q07869); experiment: ATG_PPARa_TRANS: Attagene TRANS-FACTORIAL HepG2 Assay for human Peroxisome Proliferator-activated Receptor alpha (PPARa) (AID 2283001; active = hit-call score of the fitted dose curve at least 0.9, where 1 is the maximum;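 for AC50: potency for gain of reporter signal over DMSO so agonist or activator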)
# Procedure, shortened: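 Exposure: 24 h, transiently transfected HepG2 cells. Endpoint: GAL4-UAS reporter mRNA, RT-PCR with capillary electrophoresis fluorescence. Baseline: DMSO; increases fitted.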
# [6] = target: human Peroxisome Proliferator-activated Receptor delta (PPARd), PPARD (gene 5467) (UniProt Q03181); experiment: ATG_PPARd_TRANS: Attagene TRANS-FACTORIAL HepG2 Assay for human Peroxisome Proliferator-activated Receptor delta (PPARd) (AID 2283002; active = hit-call score of the fitted dose curve at least 0.9, where 1 is the maximum)
# Procedure, shortened: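 Measured quantity: GAL4-UAS reporter transcript induction in HepG2 after 24 h chemical dosing, with NR-Gal4 chimeras supplied by transient transfection. Detection by RT-PCR and capillary electrophoresis; upward fit against DMSO.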
# [7] = target: Peroxisome proliferator-activated receptor gamma (Homo sapiens) (UniProt P37231); experiment: ATG_PPARg_TRANS: Attagene TRANS-FACTORIAL HepG2 Assay for human Peroxisome Proliferator-activated Receptor-gamma (PPARg) (AID 2283007; active = hit-call score of the fitted dose curve at least 0.9, where 1 is the maximum)
# Procedure, shortened: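 Multiplexed reporter transcription units in HepG2, 24 h dosing, reporter transcripts quantified by fluorescent RT-PCR and capillary electrophoresis. Increase over DMSO scored.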
# [8] = target: Nuclear receptor subfamily 1 group I member 2 (Homo sapiens) (UniProt O75469); experiment: ATG_PXR_TRANS: Attagene TRANS-FACTORIAL HepG2 Assay for human Pregnane X Receptor (PXR) (AID 2283008; active = hit-call score of the fitted dose curve at least 0.9, where 1 is the maximum)
# Procedure, shortened: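 HepG2 transfected (FuGene 6) with GAL4-UAS reporter units + PXR-Gal4 chimera; dosed 24 h. Total RNA → oligo(dT) RT → PCR → 6-FAM primer extension → HpaI cut → CE. Gain-of-signal vs DMSO.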
# [9] = target: human RAR-related Orphan Receptor beta (RORb), RORB (gene 6096) (UniProt Q92753); experiment: ATG_RORb_TRANS: Attagene TRANS-FACTORIAL HepG2 Assay for human RAR-related Orphan Receptor beta (RORb) (AID 2283010; active = hit-call score of the fitted dose curve at least 0.9, where 1 is the maximum)
# Procedure, shortened: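 HepG2, transient MRTU transfection (GAL4-UAS reporters, exogenous NR-Gal4 chimeras); 24 h compound exposure; total RNA → RT-PCR → 6-FAM primer extension → HpaI digest → CE fluorescence. Positive direction vs DMSO baseline.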
# [10] = ATG_NRF2_ARE_CIS: Attagene CIS-FACTORIAL HepG2 Assay for human Nuclear Factor Erythroid 2 Related Factor 2 (NFR2) response to Antioxidant Response Elements (ARE) (AID 2282992); conditions: HepG2 Attagene ARE/NRF2 reporter, transcription factor activity; actives raise or lower the signal;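 for AC50: reporter mRNA level measured by RT-PCR and capillary electrophoresis fluorescence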
# Procedure, shortened: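 Endogenous transcription factor activity in human liver HepG2 cells is tracked via a cis-element-driven reporter within a multiplexed set. mRNA induction is read by RT-PCR and capillary electrophoresis after 24 h, with DMSO as baseline.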
# [11] = BSK_3C_uPAR: BioMAP Diversity Plus: 3C Assay for Urokinase-type plasminogen activator receptor (uPAR) Biomarker Activity (AID 2282998); conditions: BioMAP 3C HUVEC, uPAR biomarker ELISA; actives raise or lower the signal
# Procedure, shortened: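 HUVEC primary cells; 24 h post-dose; uPAR by ELISA; gain or loss of signal fitted bidirectionally vs DMSO baseline.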
# [12] = BSK_3C_VCAM1: BioMAP Diversity Plus: 3C Assay for Vascular cell adhesion molecule 1 (VCAM1) Biomarker Activity (AID 2282999); conditions: BioMAP 3C HUVEC, VCAM1 ELISA, cytokine-stimulated; actives raise or lower the signal
# Procedure, shortened: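 Vascular primary endothelium (human umbilical vein) was exposed to chemicals and assayed 24 h later. VCAM-1 levels came from ELISA, with DMSO serving as baseline for bidirectional fitting.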
# [13] = BSK_4H_Eotaxin3: BioMAP Diversity Plus: 4H Assay for Eotaxin 3 Biomarker Activity (AID 2283000); conditions: primary human endothelial cells (HUVEC); actives raise or lower the signal;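 note: CCL26 protein level quantified by ELISA in parallel with SRB cytotoxicity check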
# Procedure, shortened: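 Readout is Eotaxin-3 (CCL26) level by ELISA in primary human umbilical vein endothelial cells harvested 24 h after chemical exposure; activity fitted in both directions against DMSO control.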
# [14] = read-out: Intercellular Adhesion Molecule 1 (ICAM1), ICAM1 (gene 3383); experiment: BSK_3C_ICAM1: BioMAP Diversity Plus: 3C Assay for Intercellular Adhesion Molecule 1 (ICAM1) Biomarker Activity (AID 2283003); conditions: primary human endothelial cells (HUVEC); actives raise or lower the signal
# Procedure, shortened: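 ELISA read-out of ICAM-1; HUVEC (primary human), 3C system, 24 h post-dosing; bidirectional fit vs DMSO baseline.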
# [15] = BSK_3C_Proliferation: Cell Proliferation Assessment in the BioMAP Diversity Plus: 3C Assay (AID 2283006); conditions: primary human endothelial cells (HUVEC);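 for AC50: potency may reflect either rise or fall in cell number versus DMSO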
# Procedure, shortened: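 HUVEC, sub-confluent; 48 h chemical exposure; 10% TCA fix, 0.1% SRB stain, A560 total protein. Gain or loss of signal fitted both directions vs DMSO control.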
# [16] = ATG_NF_kB_CIS: Attagene CIS-FACTORIAL HepG2 Assay for human Nuclear Factor Kappa B (NF-kB) (AID 2282991); conditions: HepG2 Attagene cis-factorial NF-kB reporter mRNA; actives raise or lower the signal
# Procedure, shortened: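 HepG2, transient multi-reporter transfection, cis promoter elements (endogenous TFs). 24 h exposure. Total RNA → RT → PCR → 6-FAM label → HpaI → CE. Gain/loss vs DMSO.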
# Chain of human Peroxisome Proliferator-activated Receptor alpha (PPARa), PPARA (gene 5465) (Q07869 whole entry, looked up, the tested form may be a part): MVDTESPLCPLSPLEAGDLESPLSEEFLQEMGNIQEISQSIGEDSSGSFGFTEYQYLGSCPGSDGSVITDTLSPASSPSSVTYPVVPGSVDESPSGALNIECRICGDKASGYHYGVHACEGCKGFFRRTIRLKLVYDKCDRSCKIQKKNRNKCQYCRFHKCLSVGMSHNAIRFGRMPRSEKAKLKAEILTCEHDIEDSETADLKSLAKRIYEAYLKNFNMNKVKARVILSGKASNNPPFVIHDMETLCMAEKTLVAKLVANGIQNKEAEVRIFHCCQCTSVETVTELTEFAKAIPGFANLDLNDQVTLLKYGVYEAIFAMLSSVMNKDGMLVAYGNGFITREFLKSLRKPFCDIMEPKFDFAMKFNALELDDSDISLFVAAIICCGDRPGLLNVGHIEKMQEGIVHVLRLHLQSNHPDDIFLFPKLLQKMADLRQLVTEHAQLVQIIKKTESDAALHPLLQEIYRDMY
# Chain of Nuclear receptor subfamily 1 group I member 2 (Homo sapiens) (O75469 whole entry, looked up, the tested form may be a part): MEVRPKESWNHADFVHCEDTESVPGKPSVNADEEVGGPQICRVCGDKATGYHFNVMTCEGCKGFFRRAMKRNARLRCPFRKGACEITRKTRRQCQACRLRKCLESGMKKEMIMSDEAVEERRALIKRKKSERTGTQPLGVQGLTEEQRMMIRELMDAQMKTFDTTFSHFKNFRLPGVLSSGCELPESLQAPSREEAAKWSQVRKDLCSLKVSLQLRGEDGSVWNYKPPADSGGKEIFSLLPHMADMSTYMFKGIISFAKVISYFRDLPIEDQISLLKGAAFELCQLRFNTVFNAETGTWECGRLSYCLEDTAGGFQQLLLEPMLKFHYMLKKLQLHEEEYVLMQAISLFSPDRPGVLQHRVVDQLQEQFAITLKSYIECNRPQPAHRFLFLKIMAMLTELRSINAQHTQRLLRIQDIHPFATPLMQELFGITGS
# Chain of human Peroxisome Proliferator-activated Receptor delta (PPARd), PPARD (gene 5467) (Q03181 whole entry, looked up, the tested form may be a part): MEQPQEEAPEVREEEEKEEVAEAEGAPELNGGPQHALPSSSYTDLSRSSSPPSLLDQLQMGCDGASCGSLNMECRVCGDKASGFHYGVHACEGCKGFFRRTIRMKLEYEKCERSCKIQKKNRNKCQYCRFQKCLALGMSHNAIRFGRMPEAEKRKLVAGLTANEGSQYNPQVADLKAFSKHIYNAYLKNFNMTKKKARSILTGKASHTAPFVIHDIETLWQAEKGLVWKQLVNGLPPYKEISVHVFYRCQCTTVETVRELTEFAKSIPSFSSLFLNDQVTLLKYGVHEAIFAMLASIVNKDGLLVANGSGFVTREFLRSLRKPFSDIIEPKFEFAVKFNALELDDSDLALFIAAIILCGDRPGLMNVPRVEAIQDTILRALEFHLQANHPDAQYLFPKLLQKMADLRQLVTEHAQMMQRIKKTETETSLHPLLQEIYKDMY
# Chain of human RAR-related Orphan Receptor beta (RORb), RORB (gene 6096) (Q92753 whole entry, looked up, the tested form may be a part): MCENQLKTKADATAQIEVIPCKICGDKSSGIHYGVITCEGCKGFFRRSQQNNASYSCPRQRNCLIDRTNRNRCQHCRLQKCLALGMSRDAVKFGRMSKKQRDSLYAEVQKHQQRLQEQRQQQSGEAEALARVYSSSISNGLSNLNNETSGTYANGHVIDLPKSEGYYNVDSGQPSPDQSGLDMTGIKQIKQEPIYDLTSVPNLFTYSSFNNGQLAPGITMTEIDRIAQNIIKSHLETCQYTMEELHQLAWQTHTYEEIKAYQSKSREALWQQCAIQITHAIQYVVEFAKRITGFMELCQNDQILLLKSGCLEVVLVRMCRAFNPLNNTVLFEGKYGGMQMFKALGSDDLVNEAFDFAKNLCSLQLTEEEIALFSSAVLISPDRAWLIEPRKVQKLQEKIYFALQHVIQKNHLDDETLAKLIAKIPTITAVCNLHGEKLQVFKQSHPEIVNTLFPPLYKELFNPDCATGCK
# Chain of Peroxisome proliferator-activated receptor gamma (Homo sapiens) (P37231 whole entry, looked up): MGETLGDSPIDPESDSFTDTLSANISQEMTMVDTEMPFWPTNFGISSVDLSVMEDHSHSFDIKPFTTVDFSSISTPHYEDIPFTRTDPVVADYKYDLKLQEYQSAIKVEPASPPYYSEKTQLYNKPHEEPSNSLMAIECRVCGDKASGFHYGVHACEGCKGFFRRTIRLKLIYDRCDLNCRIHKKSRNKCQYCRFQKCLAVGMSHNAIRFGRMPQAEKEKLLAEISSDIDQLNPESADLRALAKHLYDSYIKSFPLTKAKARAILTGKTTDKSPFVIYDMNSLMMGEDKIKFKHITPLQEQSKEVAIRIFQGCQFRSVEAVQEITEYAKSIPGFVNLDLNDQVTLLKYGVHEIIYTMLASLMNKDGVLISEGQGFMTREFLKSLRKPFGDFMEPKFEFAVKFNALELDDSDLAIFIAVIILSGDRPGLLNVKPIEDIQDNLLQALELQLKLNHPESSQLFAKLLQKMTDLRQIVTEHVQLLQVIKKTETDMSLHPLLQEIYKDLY
# Chain of Myc proto-oncogene protein (Homo sapiens) (P01106 whole entry, looked up): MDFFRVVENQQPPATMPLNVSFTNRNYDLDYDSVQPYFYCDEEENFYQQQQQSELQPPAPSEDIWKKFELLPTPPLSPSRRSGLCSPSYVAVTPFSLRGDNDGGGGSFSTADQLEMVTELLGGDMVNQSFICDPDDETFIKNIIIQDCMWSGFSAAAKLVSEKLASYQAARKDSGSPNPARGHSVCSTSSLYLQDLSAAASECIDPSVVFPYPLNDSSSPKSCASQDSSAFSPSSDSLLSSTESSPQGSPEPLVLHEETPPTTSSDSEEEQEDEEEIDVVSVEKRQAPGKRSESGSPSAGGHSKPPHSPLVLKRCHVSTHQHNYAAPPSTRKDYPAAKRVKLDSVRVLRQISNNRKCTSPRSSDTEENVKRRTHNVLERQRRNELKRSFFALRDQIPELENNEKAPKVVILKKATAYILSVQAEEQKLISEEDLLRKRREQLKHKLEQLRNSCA
# Chain of Cellular tumor antigen p53 (Homo sapiens) (P04637 whole entry, looked up, the tested form may be a part): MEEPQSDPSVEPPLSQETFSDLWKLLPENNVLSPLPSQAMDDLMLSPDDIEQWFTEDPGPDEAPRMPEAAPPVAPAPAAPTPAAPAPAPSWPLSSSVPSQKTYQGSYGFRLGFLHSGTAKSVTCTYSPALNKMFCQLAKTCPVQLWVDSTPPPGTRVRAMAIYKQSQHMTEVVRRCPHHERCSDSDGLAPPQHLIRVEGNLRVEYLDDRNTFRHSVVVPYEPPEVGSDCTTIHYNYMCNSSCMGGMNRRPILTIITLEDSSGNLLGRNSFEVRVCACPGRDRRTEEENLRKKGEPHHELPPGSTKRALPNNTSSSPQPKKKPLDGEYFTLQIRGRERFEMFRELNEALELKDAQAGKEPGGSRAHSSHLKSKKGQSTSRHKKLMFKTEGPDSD
smiles,measurement,setting,value
Cc1ccccc1C=O,outcome,[1],inactive
same,outcome,[2],inactive
same,outcome,[3],inactive
same,outcome,[4],inactive
same,outcome,[5],inactive
same,outcome,[6],inactive
same,outcome,[7],inactive
same,AC50,[8],20.9 µM (active)
same,outcome,[9],inactive
CCC/C=C/C=O,outcome,[1],inactive
same,outcome,[2],inactive
same,AC50,[10],30.5 µM (active)
same,outcome,[3],inactive
same,outcome,[5],inactive
same,outcome,[6],inactive
same,AC50,[7],27.7 µM (active)
same,outcome,[8],inactive
O=C=NC1CCC(CC2CCC(N=C=O)CC2)CC1 (configuration not stated),outcome,[1],inactive
same,AC50,[2],100 µM (active)
same,outcome,[4],inactive
same,outcome,[11],inactive
same,outcome,[12],inactive
same,outcome,[13],inactive
same,outcome,[6],inactive
same,outcome,[14],inactive
same,AC50,[15],23.2 µM (active)
same,outcome,[8],inactive
Cc1cc(C2(c3cc(C)c(O)cc3C)OS(=O)(=O)c3ccccc32)c(C)cc1O,outcome,[1],inactive
same,outcome,[2],inactive
same,outcome,[3],inactive
same,outcome,[4],inactive
same,outcome,[11],inactive
same,outcome,[12],inactive
same,outcome,[13],inactive
same,outcome,[14],inactive
same,outcome,[15],inactive
same,outcome,[7],inactive
same,AC50,[8],32.7 µM (active)
C=C[Si](OCC)(OCC)OCC,outcome,[1],inactive
same,outcome,[16],inactive
same,outcome,[10],inactive
same,outcome,[3],inactive
same,outcome,[4],inactive
same,outcome,[11],inactive
same,outcome,[12],inactive
same,outcome,[13],inactive
same,outcome,[5],inactive
same,outcome,[14],inactive
same,outcome,[15],inactive
same,AC50,[8],2.2 µM (active)
CC(C)=CCC[C@H](C)CC=O,outcome,[1],inactive
same,outcome,[2],inactive
same,outcome,[3],inactive
same,outcome,[4],inactive
same,outcome,[5],inactive
same,outcome,[7],inactive
same,outcome,[8],inactive
Cc1ccc2sc3cccc(C)c3c2c1,outcome,[1],inactive
same,outcome,[16],inactive
same,outcome,[10],inactive
same,outcome,[3],inactive
same,outcome,[4],inactive
same,outcome,[5],inactive
same,outcome,[6],inactive
O=[N+]([O-])c1cc(C(F)(F)F)ccc1Cl,outcome,[1],inactive
same,outcome,[2],inactive
same,outcome,[3],inactive
same,outcome,[4],inactive
same,outcome,[11],inactive
same,outcome,[12],inactive
same,outcome,[13],inactive
same,outcome,[14],inactive
same,outcome,[15],inactive
same,outcome,[7],inactive
same,outcome,[8],inactive
Cc1cccc(Nc2ccccc2C(=O)O)c1C,outcome,[1],inactive
same,outcome,[2],inactive
same,AC50,[10],100 µM (active)
same,outcome,[3],inactive
same,AC50,[5],14.5 µM (active)
same,AC50,[6],77.8 µM (active)
same,AC50,[7],12.6 µM (active)
same,outcome,[8],inactive
CCC(=O)OCc1ccccc1,outcome,[1],inactive
same,outcome,[2],inactive
same,outcome,[10],inactive
same,outcome,[4],inactive
same,outcome,[11],inactive
same,outcome,[12],inactive
same,outcome,[13],inactive
same,outcome,[6],inactive
same,outcome,[14],inactive
same,outcome,[15],inactive
same,outcome,[8],inactive
same,outcome,[9],inactive
O=C1CCc2ccccc2O1,outcome,[1],inactive
same,outcome,[2],inactive
same,outcome,[10],inactive
same,outcome,[4],inactive
same,outcome,[5],inactive
same,outcome,[7],inactive
same,outcome,[8],inactive
S=C(S)NCCNC(=S)S,outcome,[1],inactive
same,outcome,[2],inactive
same,outcome,[10],inactive
same,outcome,[3],inactive
same,outcome,[5],inactive
CC(=O)Nc1ccc(CC(=O)O)cc1,outcome,[1],inactive
same,outcome,[2],inactive
same,outcome,[10],inactive
same,outcome,[4],inactive
same,outcome,[5],inactive
same,outcome,[7],inactive
same,outcome,[9],inactive
CC(=O)C=CC1=C(C)CCCC1(C)C,outcome,[1],inactive
same,outcome,[2],inactive
same,AC50,[10],25 µM (active)
same,outcome,[3],inactive
same,AC50,[7],14.1 µM (active)
same,AC50,[8],1.02 µM (active)
CC(C)(CO)[N+](=O)[O-],outcome,[1],inactive
same,outcome,[2],inactive
same,outcome,[10],inactive
same,outcome,[7],inactive
same,outcome,[8],inactive
CCCOCC(C)O (configuration not stated),outcome,[1],inactive
same,outcome,[2],inactive
same,outcome,[10],inactive
same,outcome,[6],inactive
same,outcome,[7],inactive
same,outcome,[8],inactive
same,outcome,[9],inactive
CCCCCCC#CC(=O)OC,outcome,[1],inactive
same,outcome,[2],inactive
same,AC50,[10],21.6 µM (active)
same,outcome,[3],inactive
same,outcome,[5],inactive
same,outcome,[6],inactive
same,AC50,[7],5.61 µM (active)
same,outcome,[8],inactive
same,outcome,[9],inactive
CC(=O)/C=C/C1=C(C)CCCC1(C)C,outcome,[1],inactive
same,outcome,[2],inactive
same,AC50,[10],27.7 µM (active)
same,outcome,[3],inactive
same,outcome,[11],inactive
same,outcome,[12],inactive
same,outcome,[13],inactive
same,outcome,[14],inactive
same,outcome,[15],inactive
same,AC50,[7],21.1 µM (active)
same,AC50,[8],2.3 µM (active)
